# Tests used:
# Assay in all cases: DAPPL (digital affinity profiling via proximity ligation, sequencing); 10 mM Tris-HCl pH 7.5, 50 mM NaCl, 1 mM DTT, 4% glycerol, room temperature, 30 min; GST-TFs on glutathione beads, 16-mer random dsDNA library, 0.1% formaldehyde crosslink after washing; high values mean tight binding
# FEV = target: T1, FEV (Homo sapiens, UniProt Q99581 1-238); conditions: protein: recombinant; tags: N-terminal GST; dsDNA, one strand shown
# T1 sequence: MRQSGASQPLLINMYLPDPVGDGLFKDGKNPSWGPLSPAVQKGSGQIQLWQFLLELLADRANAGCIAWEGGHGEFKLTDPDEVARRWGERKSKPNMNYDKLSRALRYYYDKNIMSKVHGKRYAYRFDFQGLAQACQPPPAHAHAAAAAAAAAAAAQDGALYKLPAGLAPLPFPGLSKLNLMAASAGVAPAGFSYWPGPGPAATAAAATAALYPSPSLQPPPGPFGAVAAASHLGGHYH
# Procedure, shortened: (§1)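 In yeast, human transcription factors were expressed with a GST fusion, then pulled down on glutathione beads and given DNA barcodes. Pooled with a tag-only sample, they were exposed to 200 nmole of a 16-mer random double-stranded DNA library (Tris/NaCl/DTT/glycerol buffer, room temperature, 30 min), washed, crosslinked with 0.1% formaldehyde, proximity-ligated using BsaI/T4 ligase for 1 h at 37 °C, PCR-amplified and read on an Illumina NextSeq500. Each hexamer's frequency of reads for a factor, divided by the matching frequency for the tag-only sample, gives the binding signal.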
# ETV5 = ETV5 (Homo sapiens, UniProt P41161 1-510); conditions: protein: recombinant; tags: N-terminal GST; dsDNA, one strand shown
# ETV5, sequence (P41161 whole entry): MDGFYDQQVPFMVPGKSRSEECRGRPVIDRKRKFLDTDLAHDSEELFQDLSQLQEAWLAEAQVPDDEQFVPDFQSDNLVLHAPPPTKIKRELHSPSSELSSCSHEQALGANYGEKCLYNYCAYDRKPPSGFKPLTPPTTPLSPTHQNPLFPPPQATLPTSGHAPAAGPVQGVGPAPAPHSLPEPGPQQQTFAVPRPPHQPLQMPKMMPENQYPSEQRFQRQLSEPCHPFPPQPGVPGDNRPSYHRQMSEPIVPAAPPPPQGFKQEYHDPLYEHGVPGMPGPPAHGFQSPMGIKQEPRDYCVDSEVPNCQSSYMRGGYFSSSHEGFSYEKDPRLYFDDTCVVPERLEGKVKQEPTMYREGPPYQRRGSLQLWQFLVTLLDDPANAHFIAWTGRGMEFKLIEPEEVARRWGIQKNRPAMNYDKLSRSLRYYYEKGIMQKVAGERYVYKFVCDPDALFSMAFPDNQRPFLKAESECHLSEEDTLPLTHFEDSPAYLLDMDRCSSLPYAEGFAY
# Procedure, shortened: as §1
# HSF1 = HSF1 (Homo sapiens, UniProt Q00613 1-529); conditions: protein: recombinant; tags: N-terminal GST; chain copies: 3; dsDNA, one strand shown
# HSF1, sequence (Q00613 whole entry): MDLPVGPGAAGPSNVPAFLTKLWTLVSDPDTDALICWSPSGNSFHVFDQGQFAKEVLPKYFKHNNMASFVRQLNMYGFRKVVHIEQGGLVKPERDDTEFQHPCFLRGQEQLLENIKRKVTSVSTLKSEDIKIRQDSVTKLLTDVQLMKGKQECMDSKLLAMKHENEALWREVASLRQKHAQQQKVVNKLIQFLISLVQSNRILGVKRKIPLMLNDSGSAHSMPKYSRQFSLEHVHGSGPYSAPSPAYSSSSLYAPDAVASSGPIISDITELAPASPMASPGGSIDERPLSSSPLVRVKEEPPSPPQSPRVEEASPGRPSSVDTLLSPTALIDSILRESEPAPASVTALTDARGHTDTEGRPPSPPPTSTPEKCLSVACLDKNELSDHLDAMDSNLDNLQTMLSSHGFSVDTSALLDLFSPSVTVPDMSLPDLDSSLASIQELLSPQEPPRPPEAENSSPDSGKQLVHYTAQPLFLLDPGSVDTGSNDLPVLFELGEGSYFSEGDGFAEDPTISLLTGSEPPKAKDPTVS
# Procedure, shortened: as §1
# SPIC = target: T2, SPIC (Homo sapiens, UniProt Q8N5J4 1-248); conditions: protein: recombinant; tags: N-terminal GST; dsDNA, one strand shown
# T2 sequence: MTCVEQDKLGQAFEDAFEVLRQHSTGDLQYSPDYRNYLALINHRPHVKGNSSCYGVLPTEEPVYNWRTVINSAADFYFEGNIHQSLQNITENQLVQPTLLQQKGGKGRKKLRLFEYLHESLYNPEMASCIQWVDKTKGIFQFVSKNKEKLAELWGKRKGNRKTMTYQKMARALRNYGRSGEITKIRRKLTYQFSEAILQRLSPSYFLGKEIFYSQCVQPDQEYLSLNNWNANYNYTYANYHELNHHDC
# Procedure, shortened: as §1
# ELF4 = ELF4 (Homo sapiens, UniProt Q99607 1-663); conditions: protein: recombinant; tags: N-terminal GST; dsDNA, one strand shown
# ELF4, sequence (Q99607 whole entry): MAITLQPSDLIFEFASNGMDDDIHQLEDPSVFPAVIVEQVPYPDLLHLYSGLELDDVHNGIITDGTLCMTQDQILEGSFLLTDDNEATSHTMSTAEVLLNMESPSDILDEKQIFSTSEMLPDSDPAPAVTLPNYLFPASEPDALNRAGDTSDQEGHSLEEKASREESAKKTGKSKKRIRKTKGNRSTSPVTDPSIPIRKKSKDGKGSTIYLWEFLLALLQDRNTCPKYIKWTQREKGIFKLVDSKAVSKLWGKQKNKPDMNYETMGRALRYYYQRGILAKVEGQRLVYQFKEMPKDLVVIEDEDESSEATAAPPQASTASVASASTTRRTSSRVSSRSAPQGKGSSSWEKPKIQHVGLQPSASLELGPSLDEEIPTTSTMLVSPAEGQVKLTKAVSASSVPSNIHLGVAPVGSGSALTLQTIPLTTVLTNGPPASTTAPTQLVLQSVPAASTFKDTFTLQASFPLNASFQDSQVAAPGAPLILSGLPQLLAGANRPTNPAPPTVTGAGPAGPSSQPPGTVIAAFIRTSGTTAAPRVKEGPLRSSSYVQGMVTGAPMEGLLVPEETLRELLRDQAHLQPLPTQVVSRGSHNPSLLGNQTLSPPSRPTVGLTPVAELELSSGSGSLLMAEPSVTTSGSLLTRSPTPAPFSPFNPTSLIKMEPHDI
# Procedure, shortened: as §1
# ELK4 = target: T3, ELK4 (Homo sapiens, UniProt P28324-2 1-405); conditions: protein: recombinant; tags: N-terminal GST; dsDNA, one strand shown
# T3 sequence: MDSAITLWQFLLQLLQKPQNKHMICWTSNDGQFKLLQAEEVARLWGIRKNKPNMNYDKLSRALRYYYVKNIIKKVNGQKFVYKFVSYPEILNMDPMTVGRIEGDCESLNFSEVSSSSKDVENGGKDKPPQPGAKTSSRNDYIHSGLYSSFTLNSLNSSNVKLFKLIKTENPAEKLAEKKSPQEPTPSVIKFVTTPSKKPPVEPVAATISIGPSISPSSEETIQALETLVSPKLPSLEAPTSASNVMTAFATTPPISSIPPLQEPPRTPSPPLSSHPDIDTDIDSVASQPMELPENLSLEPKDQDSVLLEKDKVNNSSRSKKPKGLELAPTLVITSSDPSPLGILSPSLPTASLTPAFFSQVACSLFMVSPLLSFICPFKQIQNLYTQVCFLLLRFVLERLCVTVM
# Procedure, shortened: as §1
# ETV2 = target: T4, ETV2 (Homo sapiens, UniProt O00321 1-342); conditions: protein: recombinant; tags: N-terminal GST; dsDNA, one strand shown
# T4 sequence: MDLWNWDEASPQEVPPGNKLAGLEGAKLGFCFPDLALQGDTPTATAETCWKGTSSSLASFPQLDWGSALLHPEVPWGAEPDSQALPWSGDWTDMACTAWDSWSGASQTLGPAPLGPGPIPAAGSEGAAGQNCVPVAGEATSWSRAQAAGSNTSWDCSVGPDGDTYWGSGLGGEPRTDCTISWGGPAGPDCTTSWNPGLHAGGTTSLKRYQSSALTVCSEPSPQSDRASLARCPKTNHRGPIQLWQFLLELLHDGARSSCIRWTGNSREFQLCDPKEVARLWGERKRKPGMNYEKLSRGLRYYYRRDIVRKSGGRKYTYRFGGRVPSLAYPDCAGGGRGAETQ
# Procedure, shortened: as §1
# ELF3 = target: T5, ELF3 (Homo sapiens, UniProt P78545 1-371); conditions: protein: recombinant; tags: N-terminal GST; dsDNA, one strand shown
# T5 sequence: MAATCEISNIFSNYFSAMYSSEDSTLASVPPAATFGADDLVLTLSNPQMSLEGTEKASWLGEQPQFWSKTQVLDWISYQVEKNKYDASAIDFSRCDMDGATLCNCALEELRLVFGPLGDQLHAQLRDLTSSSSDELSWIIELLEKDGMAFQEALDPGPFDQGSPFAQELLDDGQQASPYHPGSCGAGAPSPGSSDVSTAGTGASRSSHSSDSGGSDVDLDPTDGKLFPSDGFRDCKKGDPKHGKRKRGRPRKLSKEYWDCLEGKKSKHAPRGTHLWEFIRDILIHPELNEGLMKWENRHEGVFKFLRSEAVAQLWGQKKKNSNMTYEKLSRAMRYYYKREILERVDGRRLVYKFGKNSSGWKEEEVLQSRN
# Procedure, shortened: as §1
# CRX = CRX (Homo sapiens, UniProt O43186 1-299); conditions: protein: recombinant; tags: N-terminal GST; dsDNA, one strand shown
# CRX, sequence (O43186 whole entry): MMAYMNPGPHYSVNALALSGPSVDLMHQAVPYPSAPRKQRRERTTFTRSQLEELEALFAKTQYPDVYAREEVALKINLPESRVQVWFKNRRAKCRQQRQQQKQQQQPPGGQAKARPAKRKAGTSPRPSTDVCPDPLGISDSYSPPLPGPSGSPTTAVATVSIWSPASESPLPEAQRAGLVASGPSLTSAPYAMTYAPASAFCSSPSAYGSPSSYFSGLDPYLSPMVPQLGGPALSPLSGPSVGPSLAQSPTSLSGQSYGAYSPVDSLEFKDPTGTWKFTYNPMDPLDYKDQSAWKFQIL
# Procedure, shortened: as §1
# ETV1 = ETV1 (Homo sapiens, UniProt P50549 1-477); conditions: protein: recombinant; tags: N-terminal GST; dsDNA, one strand shown
# ETV1, sequence (P50549 whole entry): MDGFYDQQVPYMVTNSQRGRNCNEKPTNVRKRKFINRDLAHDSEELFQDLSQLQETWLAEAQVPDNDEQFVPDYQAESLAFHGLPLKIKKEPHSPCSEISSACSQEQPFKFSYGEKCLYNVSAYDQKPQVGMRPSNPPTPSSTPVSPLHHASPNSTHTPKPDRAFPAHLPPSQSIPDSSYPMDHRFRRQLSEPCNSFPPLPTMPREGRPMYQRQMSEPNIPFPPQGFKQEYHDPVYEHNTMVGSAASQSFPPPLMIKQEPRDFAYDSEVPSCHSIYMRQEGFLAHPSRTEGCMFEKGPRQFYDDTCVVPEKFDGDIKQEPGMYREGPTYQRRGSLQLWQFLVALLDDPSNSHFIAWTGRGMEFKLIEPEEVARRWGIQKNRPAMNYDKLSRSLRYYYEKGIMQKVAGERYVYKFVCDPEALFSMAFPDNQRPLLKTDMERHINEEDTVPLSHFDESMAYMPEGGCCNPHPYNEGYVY
# Procedure, shortened: as §1
# ERF = target: T6, ERF (Homo sapiens, UniProt P50548 1-548); conditions: protein: recombinant; tags: N-terminal GST; dsDNA, one strand shown
# T6 sequence: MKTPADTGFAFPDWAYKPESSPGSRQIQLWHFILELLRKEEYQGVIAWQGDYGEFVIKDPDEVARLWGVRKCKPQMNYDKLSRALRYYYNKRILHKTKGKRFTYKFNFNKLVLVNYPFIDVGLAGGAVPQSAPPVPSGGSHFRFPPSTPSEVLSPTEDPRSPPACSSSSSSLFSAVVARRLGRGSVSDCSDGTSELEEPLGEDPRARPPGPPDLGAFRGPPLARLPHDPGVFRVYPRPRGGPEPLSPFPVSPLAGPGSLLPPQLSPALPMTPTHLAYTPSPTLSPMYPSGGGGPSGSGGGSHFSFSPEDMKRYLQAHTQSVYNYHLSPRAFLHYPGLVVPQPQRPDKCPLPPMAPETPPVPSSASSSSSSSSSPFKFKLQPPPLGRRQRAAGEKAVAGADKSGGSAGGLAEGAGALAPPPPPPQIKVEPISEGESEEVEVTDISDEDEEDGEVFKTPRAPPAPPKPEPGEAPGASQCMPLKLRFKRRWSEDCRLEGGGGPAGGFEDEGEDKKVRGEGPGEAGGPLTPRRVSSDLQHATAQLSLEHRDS
# Procedure, shortened: as §1
# ETV3L = target: T7, ETV3L (Homo sapiens, UniProt Q6ZN32 1-361); conditions: protein: recombinant; tags: N-terminal GST; dsDNA, one strand shown
# T7 sequence: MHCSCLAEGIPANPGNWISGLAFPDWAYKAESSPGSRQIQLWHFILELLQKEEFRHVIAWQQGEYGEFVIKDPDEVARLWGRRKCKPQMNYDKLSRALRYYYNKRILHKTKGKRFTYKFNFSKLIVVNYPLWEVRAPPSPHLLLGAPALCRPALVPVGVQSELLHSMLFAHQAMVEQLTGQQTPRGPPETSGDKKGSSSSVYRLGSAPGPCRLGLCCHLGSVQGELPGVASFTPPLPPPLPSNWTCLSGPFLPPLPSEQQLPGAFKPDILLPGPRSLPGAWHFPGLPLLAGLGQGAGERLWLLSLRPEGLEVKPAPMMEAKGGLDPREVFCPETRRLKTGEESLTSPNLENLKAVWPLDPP
# Procedure, shortened: as §1
# ETS2 = target: T8, ETS2 (Homo sapiens, UniProt P15036 1-469); conditions: protein: recombinant; tags: N-terminal GST; dsDNA, one strand shown
# T8 sequence: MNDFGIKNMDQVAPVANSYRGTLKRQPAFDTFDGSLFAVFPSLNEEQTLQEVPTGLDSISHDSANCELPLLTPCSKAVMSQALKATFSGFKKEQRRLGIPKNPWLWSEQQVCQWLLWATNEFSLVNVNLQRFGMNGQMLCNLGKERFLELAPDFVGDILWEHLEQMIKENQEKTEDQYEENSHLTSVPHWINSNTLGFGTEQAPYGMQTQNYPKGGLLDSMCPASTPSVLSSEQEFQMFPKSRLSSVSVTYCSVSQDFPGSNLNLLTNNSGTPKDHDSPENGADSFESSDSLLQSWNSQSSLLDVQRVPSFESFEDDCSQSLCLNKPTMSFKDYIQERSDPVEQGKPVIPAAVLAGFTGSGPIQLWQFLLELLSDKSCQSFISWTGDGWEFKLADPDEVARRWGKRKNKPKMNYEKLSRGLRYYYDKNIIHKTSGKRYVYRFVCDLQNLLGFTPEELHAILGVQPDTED
# Procedure, shortened: as §1
# SPDEF = target: T9, SPDEF (Homo sapiens, UniProt O95238 1-335); conditions: protein: recombinant; tags: N-terminal GST; dsDNA, one strand shown
# T9 sequence: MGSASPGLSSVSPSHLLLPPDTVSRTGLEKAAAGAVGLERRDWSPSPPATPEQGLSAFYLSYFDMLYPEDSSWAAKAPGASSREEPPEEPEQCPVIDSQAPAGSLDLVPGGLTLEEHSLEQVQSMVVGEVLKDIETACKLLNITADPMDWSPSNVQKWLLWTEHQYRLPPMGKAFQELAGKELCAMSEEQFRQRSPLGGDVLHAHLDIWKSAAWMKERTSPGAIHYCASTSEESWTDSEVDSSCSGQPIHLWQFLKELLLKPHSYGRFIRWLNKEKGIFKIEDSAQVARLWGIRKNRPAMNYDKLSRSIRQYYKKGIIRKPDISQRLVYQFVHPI
# Procedure, shortened: as §1
# ETV7 = target: T10, ETV7 (Homo sapiens, UniProt Q9Y603 1-341); conditions: protein: recombinant; tags: N-terminal GST; dsDNA, one strand shown
# T10 sequence: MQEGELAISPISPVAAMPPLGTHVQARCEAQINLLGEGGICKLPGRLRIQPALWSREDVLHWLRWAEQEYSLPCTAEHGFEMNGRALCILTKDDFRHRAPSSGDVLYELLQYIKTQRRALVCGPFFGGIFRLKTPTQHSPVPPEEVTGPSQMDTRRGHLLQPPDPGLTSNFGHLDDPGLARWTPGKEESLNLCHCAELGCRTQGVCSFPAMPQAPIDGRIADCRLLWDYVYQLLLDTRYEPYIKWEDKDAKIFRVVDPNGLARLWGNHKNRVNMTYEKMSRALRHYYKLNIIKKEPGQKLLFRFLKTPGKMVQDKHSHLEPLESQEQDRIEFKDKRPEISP
# Procedure, shortened: as §1
# ELF5 = target: T11, ELF5 (Homo sapiens, UniProt Q9UKW6-2 1-255); conditions: protein: recombinant; tags: N-terminal GST; dsDNA, one strand shown
# T11 sequence: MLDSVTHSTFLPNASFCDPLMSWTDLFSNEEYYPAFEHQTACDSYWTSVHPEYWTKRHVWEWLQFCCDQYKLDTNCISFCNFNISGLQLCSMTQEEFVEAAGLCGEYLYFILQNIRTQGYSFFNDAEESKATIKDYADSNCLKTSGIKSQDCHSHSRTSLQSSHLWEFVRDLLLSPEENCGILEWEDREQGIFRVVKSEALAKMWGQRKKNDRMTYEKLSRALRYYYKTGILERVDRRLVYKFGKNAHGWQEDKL
# Procedure, shortened: as §1
# ETV3 = target: T12, ETV3 (Homo sapiens, UniProt P41162-2 1-143); conditions: protein: recombinant; tags: N-terminal GST; dsDNA, one strand shown
# T12 sequence: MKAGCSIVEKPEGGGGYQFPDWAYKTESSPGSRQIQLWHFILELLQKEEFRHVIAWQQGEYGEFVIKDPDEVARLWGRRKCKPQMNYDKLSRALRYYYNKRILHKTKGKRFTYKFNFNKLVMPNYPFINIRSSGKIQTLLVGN
# Procedure, shortened: as §1
# ETV6 = ETV6 (Homo sapiens, UniProt P41212 1-452); conditions: protein: recombinant; tags: N-terminal GST; dsDNA, one strand shown
# ETV6, sequence (P41212 whole entry): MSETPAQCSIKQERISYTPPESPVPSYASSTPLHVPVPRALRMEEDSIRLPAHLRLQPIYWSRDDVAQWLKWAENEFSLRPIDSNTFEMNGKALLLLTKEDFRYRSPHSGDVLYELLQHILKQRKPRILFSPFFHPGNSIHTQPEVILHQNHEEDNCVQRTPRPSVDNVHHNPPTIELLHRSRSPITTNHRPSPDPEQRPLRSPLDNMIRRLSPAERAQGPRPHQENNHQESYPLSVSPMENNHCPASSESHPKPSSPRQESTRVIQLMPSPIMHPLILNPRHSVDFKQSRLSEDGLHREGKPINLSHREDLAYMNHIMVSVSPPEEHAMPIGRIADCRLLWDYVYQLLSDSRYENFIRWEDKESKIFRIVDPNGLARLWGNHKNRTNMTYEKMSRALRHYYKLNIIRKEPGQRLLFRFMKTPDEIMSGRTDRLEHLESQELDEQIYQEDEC
# Procedure, shortened: as §1
sequence,measurement,setting,value
GTAATT,binding signal,FEV,"1.16 fold enrichment (6-mer frequency, TF over GST control)"
same,binding signal,ETV5,"1.23 fold enrichment (6-mer frequency, TF over GST control)"
same,binding signal,HSF1,"1.36 fold enrichment (6-mer frequency, TF over GST control)"
same,binding signal,SPIC,"1.21 fold enrichment (6-mer frequency, TF over GST control)"
same,binding signal,ELF4,"1.22 fold enrichment (6-mer frequency, TF over GST control)"
same,binding signal,ELK4,"1.11 fold enrichment (6-mer frequency, TF over GST control)"
same,binding signal,ETV2,"1.31 fold enrichment (6-mer frequency, TF over GST control)"
same,binding signal,ELF3,"1.19 fold enrichment (6-mer frequency, TF over GST control)"
same,binding signal,CRX,"1.59 fold enrichment (6-mer frequency, TF over GST control)"
same,binding signal,ETV1,"1.3 fold enrichment (6-mer frequency, TF over GST control)"
same,binding signal,ERF,"1.12 fold enrichment (6-mer frequency, TF over GST control)"
same,binding signal,ETV3L,"1.21 fold enrichment (6-mer frequency, TF over GST control)"
same,binding signal,ETS2,"1.28 fold enrichment (6-mer frequency, TF over GST control)"
same,binding signal,SPDEF,"1.19 fold enrichment (6-mer frequency, TF over GST control)"
same,binding signal,ETV7,"1.3 fold enrichment (6-mer frequency, TF over GST control)"
same,binding signal,ELF5,"1.28 fold enrichment (6-mer frequency, TF over GST control)"
same,binding signal,ETV3,"1.18 fold enrichment (6-mer frequency, TF over GST control)"
same,binding signal,ETV6,"1.3 fold enrichment (6-mer frequency, TF over GST control)"

# Source: PMC7862700, “An all-to-all approach to the identification of sequence-specific readers for epigenetic DNA modifications on cytosine”
